Screening data from PubChem BioAssay.
In the library only some 11% were active in any assay of this set; here they are far more common.
HP1b binding inh: HP1-beta chromodomain-methylated histone interaction inhibition | P83916 | AlphaScreen HP1-beta / biotin-H3K9me3 peptide binding | Potency, µM (titrated, usually from 114 µM), for inactives: at the top dose activity change, negative = inhibition, most hits filed as inhibitors | 390,000 tested, 0.56% active | AID 540317; also: potency is read from the fitted curve at half-maximal effect; nearly all actives have a fitted effect of over 70% in size
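HP1-beta protein (50 nM final) preincubated 30 min at room temperature with biotinylated H3(1-18)K9me3 peptide (50 nM) in PBS pH 7.4, 0.01% Tween-20, then compound added for 30 min. AlphaScreen streptavidin donor/nickel chelate acceptor beads (10 ug/mL final), 30 min dark, luminescence read.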
PI5P4K alpha inh: PI5P4K alpha (human) kinase inhibition; max response, %; AID 652105; PI5P4Kalpha enzyme, ADP-Glo luminescence, 60 min; hits give low values; P48426; 330,000 tested, 1.2% active; active = max response of -50% or lower; inconclusive = between -30% and -50%; inactive = -30% or higher; also: value at the top dose of about 77 µM; % is scaled to controls: 0 for no effect and ±100 for the full control effect
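Reactions run in 0.038 M HEPES pH 7.4, 0.28 mM EGTA, 0.1% CHAPS and 5% DMSO, with PI5P4Kalpha, substrate, compound and 5 microM ATP final, one hour at room temperature. Readout is ADP-Glo luminescence.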
L3MBTL1 block: blocks human L3MBTL1; Q9Y468; AlphaScreen L3MBTL1–H3K9me1 peptide binding; Potency, µM (titrated, usually from 57.1 µM), without a hit: top-dose activity, negative = inhibition, most hits filed as inhibitors; 230,000 tested, 0.66% active; AID 485360; also: potency is read from the fitted curve at half-maximal effect; % is scaled to controls: 0 for no effect and ±100 for the full control effect; nearly all actives have a fitted effect of over 60% in size
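First, the protein-peptide complex forms for 30 min at room temperature (L3MBTL1 50 nM, biotinylated H3K9me1 peptide 75 nM). Next, compounds are pin-transferred and incubated 30 min. Finally, AlphaScreen beads are added and read after 30 min.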
BAZ2B inh: blocks human BAZ2B. AlphaScreen BAZ2B-H3K14Ac peptide displacement. Potency, µM (titrated, usually from 114 µM), inactives show at the top dose activity change, negative = inhibition, usual class: inhibitors. 360,000 tested, 4.4% active; also: potency is read from the fitted curve at half-maximal effect; % is scaled to controls: 0 for no effect and ±100 for the full control effect; nearly all actives have a fitted effect of over 60% in size
Target sequence (Q9UIF8 whole entry, looked up): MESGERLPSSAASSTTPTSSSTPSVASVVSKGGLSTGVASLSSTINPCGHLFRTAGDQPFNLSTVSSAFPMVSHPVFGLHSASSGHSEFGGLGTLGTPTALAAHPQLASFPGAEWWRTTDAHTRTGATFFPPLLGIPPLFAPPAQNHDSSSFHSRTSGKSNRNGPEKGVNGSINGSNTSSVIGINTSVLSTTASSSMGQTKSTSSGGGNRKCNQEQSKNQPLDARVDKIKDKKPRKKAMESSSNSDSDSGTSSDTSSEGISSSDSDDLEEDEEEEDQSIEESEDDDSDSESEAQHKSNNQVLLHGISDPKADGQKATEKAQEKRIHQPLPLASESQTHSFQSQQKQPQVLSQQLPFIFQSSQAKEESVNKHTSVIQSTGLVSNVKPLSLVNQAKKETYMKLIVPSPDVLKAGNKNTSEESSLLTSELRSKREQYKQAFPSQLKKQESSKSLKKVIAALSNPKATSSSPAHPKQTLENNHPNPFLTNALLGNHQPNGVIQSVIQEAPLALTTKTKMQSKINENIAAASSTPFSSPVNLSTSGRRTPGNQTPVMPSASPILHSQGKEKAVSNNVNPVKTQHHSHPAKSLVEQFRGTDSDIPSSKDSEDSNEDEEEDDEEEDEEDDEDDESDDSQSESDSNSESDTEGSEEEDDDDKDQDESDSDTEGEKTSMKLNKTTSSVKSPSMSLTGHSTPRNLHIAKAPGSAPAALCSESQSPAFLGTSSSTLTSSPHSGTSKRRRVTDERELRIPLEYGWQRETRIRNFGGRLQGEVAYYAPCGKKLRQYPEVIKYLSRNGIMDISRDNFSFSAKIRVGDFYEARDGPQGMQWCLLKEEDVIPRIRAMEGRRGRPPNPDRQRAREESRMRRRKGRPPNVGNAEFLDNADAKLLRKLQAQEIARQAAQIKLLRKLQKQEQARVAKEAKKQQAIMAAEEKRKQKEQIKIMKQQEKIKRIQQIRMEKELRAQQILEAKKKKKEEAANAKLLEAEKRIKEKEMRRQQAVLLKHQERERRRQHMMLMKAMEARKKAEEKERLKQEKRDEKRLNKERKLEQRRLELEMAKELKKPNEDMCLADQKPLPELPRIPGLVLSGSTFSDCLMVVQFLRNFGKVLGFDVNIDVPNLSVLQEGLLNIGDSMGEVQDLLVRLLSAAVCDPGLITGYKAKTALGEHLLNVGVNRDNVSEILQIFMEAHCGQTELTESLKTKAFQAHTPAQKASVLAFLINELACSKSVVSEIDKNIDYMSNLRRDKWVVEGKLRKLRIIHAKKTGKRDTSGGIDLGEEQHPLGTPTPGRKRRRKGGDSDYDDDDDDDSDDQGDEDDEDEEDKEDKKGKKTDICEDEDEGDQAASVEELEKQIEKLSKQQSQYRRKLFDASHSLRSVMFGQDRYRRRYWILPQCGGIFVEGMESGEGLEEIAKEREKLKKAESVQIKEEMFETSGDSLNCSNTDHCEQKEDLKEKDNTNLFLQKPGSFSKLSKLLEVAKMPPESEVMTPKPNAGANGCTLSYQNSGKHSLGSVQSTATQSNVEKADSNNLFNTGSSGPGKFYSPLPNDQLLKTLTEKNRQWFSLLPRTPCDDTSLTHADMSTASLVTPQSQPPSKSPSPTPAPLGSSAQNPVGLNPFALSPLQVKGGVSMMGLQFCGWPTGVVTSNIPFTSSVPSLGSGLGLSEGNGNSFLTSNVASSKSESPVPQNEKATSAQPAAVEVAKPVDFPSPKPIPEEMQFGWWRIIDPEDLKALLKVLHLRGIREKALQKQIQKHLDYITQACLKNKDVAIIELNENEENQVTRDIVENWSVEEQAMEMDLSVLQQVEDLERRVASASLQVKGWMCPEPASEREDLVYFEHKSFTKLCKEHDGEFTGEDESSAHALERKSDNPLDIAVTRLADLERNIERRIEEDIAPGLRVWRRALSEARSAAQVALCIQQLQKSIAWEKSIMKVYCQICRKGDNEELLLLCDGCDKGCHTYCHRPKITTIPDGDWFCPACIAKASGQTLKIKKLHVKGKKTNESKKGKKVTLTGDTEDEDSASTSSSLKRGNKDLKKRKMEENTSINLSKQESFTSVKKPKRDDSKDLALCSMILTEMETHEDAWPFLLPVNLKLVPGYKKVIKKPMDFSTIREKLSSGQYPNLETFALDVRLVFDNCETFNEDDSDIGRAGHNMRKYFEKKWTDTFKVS
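Complex of BAZ2B and biotin-H3K14Ac (50 nM apiece) forms over 30 min at RT, then faces library compounds up to 110 uM for another 30 min; AlphaScreen beads added, 20 min dark incubation, luminescence read.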
G9a block: blocks human histone lysine methyltransferase G9a; Q96KQ7; G9a H3K9 monomethylation, AlphaScreen, 2 h; Potency, µM (top dose mostly 102 µM), for inactives: at the highest dose activity, negative = inhibition, actives largely listed as inhibitors; 350,000 tested, 8.8% active; also: potency is read from the fitted curve at half-maximal effect; % is scaled to controls: 0 for no effect and ±100 for the full control effect; nearly all actives have a fitted effect of over 75% in size
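Signal arises when biotinylated H3K9 peptide, once monomethylated, bridges streptavidin donor and antibody-captured acceptor beads. Enzyme at 20 nM was preincubated 15 min with test compounds; peptide 500 nM and SAM 20 uM then reacted for 2 h.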
JMJD2A Tudor inh: JMJD2A Tudor domain (human) inhibition. O75164. AlphaScreen JMJD2A-Tudor / H3K4me3 peptide binding. Potency, µM (doses to about 114 µM), for inactives: at the top dose activity change, negative = inhibition, most hits filed as inhibitors. 390,000 tested, 4.4% active. AID 504339; also: potency is read from the fitted curve at half-maximal effect; % is scaled to controls: 0 for no effect and ±100 for the full control effect; nearly all actives have a fitted effect of over 50% in size
An asterisk follows results filed as active; ? = inconclusive; / = no result shown; ! = repeats disagree; [ ] = dose if it differs, or a comment. Unless noted, calls follow the shape of the dose curve; as a rule, active = well fitted inhibition curve with a large enough effect; inconclusive = small, poorly fitted or top-dose-only effect; inactive = no such curve, though single readings can be large or run the other way.

SMILES	HP1b binding inh	PI5P4K alpha inh	L3MBTL1 block	BAZ2B inh	G9a block	JMJD2A Tudor inh
COc1ccc(-c2noc(CC(=O)N(C)c3cc(Cl)c(OC)cc3OC)n2)cc1	37.7%	/	/	-15.3%	-30.2%[59 µM]	-18.7%
CCOc1ccccc1/C=N/N1CCN(Cc2ccccc2)CC1	?	7.1	-2.2%	50.1µM*	/	56.2µM*
Cc1ccc(-n2c(=O)c3c(C)c(C(=O)N(C)C)sc3n(CC(=O)C(C)(C)C)c2=O)cc1C	36.3%	/	/	-1.2%	5.4%[59 µM]	-25.7%
CCCCCCc1cc2cc(-c3nnc(-c4ccccc4OC)o3)c(=O)oc2cc1O	31.4%	-87.7*	/	?	65.7%[12.7 µM]	-3.5%
Cc1[nH]c2ccccc2c1C(=O)COC(=O)C1CC(O)CN1S(=O)(=O)c1ccc(Cl)cc1 (configuration not stated)	-13.5%[57 µM]	-27.3	-4.0%	-0.4%	-13.8%[59 µM]	31.6µM*
C1=CCC(CN2CCN(C3CCCCCC3)CC2)CC1 (configuration not stated)	?	1.1	/	44.7µM*	7.94µM*	1µM*
CC(=O)C1=C(O)C(=O)N(c2ccc(Br)cc2)C1c1ccc(Br)cc1 (configuration not stated)	13.3%	-4.7	-12.6%	?	50.1µM*	-11.0%
O=C(NN=C1CCCC1)c1ccc(Cl)cc1	46.4%	0.7	/	?	-5.1%	-6.7%
CC1=C(C(=O)Nc2ccc(C)cc2C)C(c2ccccc2F)n2nc(SCC(=O)c3ccc(C)cc3)nc2N1 (configuration not stated)	32.6%	/	/	-3.7%	21.0%[59 µM]	-13.7%
COc1ccc(-c2nc(S(=O)(=O)c3ccc(Cl)cc3)c(N3CCCCCC3)o2)cc1	-20.4%	/	/	-33.5%	20µM*	56.2µM*
Cc1ccoc1C(=O)NCc1occc1C(=O)O	-2.9%	-13.3	?	?	44.7µM*	?
Cc1nnc2ccc(-c3cccc(NS(=O)(=O)c4ccccc4[N+](=O)[O-])c3)nn12	27.7%	-6.3	37.0%	-33.7%	50.1µM*	2.0%
O=C(N/N=C/c1cc2c(cc1Br)OCO2)c1cc2ccccc2o1	26.2%	-6.5	/	-25.2%	39.8µM*	-25.4%
COc1ccc(CNC(=O)Cn2ncc3c(=O)oc4ccc(C)cc4c32)c(OC)c1	23.0%	/	/	-2.0%	4.8%[59 µM]	-7.0%
COc1cccc(OC)c1-c1nn2c(-c3cc(-c4ccccc4)n[nH]3)nnc2s1	-34.5%	-65.8*	-29.4%	8.91µM*	3.55µM*	44.7µM*
CN1CCN(c2oc(COc3ccc(-c4ccccc4)cc3)nc2C#N)CC1	14.1µM*	/	-24.2%[11.4 µM]	11.2µM*	12.6µM*	28.2µM*
Cc1c(Cl)cccc1-n1ncc(C(=O)NCCN2CCN(C)CC2)c1C1CCN(C(=O)OC(C)(C)C)CC1	30.4%	/	/	4.5%[57.1 µM]	-7.7%[59 µM]	-10.0%
Cc1nc2c(C)cccc2c(SC(=N)N)c1CC=C(Cl)Cl	59.0%	1.9	-6.2%	?	7.94µM*	?
Oc1ccc(/C=N/Nc2ccc(C(F)(F)F)cn2)cc1	34.1%	3.7	-1.1%	-16.5%	0.5%	-12.4%
CCOc1cc(C(=O)Nc2ccc(NC(=O)c3cc4ccccc4o3)c(OC)c2)cc(OCC)c1OCC	20.0%	/	/	2.9%	-27.8%[59 µM]	-8.8%
COc1ccc(-c2cn3nc(N4CCCC(C(=O)Nc5ccccc5F)C4)sc3n2)cc1 (configuration not stated)	-5.1%	/	/	-18.0%	?	-13.9%
COCCn1c(CNC(=O)c2cccc(N(C)C)c2)nc2cccnc21	4.7%[57 µM]	/	/	-2.1%	18.5%[59 µM]	-9.7%
CCOC(=O)CSc1nnc(NC(=O)NC(C)C)s1	22.5%	-0.1	-0.5%	-16.5%	-35.0%	-9.7%
NC(=O)N/N=C/c1c(F)c(F)c(F)c(F)c1F	-2.0%	?	9.0%	-1.6%	/	11.2µM*
Cc1ccc(C(=O)Nc2ccc(Oc3ccc(C(=O)O)c(C(=O)O)c3)cc2)cc1C	29.5%	1.9	/	-12.6%	?	79.4µM*
SMILES	HP1b binding inh	PI5P4K alpha inh	L3MBTL1 block	BAZ2B inh	G9a block	JMJD2A Tudor inh
O=S(=O)(c1ccccc1)c1nc(-c2cccs2)oc1SCc1ccccc1Cl	41.9%	/	/	-10.2%	-25.3%[59 µM]	8.9%
Cc1nn(-c2ccc3nncn3n2)c(C)c1CCC(=O)Nc1ccc(OC(F)(F)F)cc1	24.3%[57 µM]	/	/	4.5%	26.8%[59 µM]	-4.2%
C1CCC(NC(=NC2C3CC4CC(C3)CC2C4)N2CCOCC2)CC1 (configuration not stated)	/	/	/	/	25.1%[59 µM]	/
CC(C)C[C@H](NC(=O)c1[nH]cnc1C(=O)N[C@@H](C)c1ccccc1)C(=O)OCc1ccccc1	32.5%	30.3	/	3.3%	19.3%[12.7 µM]	-35.2%
CCN(CC)CCNC(=O)c1ccc2c(c1)NC(=O)C(CS(=O)(=O)Cc1cccc(Br)c1)N2 (configuration not stated)	-6.2%	/	/	-36.9%	?	-31.8%
CC(NC(=O)CSc1n[nH]c(-c2ccccc2Cl)n1)c1nc2ccccc2[nH]1 (configuration not stated)	27.5%[57 µM]	/	/	0.2%	2.7%[59 µM]	-2.6%
CCCOc1ccc(C(=O)NC(=S)NCc2cccnc2)cc1	6.9%	5.5	-4.9%	?	44.7µM*	-20.5%
CN1CCN(c2ccc(NC(=O)c3ccc(Cl)cc3)cn2)CC1	8.7%	-4.2	-18.2%	-26.0%	?	-6.2%
Cc1c(N)cccc1[N+](=O)[O-]	3.2%	6.1	9.0%	-6.7%	-2.9%[0.501 µM]	-2.8%
O=C(CN(c1ccc(Cl)cc1)S(=O)(=O)c1ccc(Cl)c([N+](=O)[O-])c1)NCCc1ccccc1	4.9%	-8.5	-8.5%	-31.7%	50.1µM*	-20.3%
Cc1cc(C)c2c(=O)cc(C(=O)Nc3c(C)n(C)n(-c4ccccc4)c3=O)oc2c1	33.0%	/	/	1.1%	4.5%[59 µM]	1.7%
O=C(COC(=O)c1nc(Cl)c(Cl)c(Cl)c1Cl)c1ccc[nH]1	29.4%	-19.7	-3.2%	-22.9%	14.1µM*	-17.2%
O=[N+]([O-])c1cccc(-c2ccc(C(=S)N3CCN(c4ccc(F)cc4)CC3)o2)c1	?	-20.5	-29.5%	35.5µM*	?	?
Brc1cc2c(cc1-c1nc3ccccc3s1)OCO2	-9.4%	18.3	/	26.2%	39.8µM*	6.4%
CCN1C(=O)CC(c2ccccc2)CC1=O	8.5%	-1.1	-5.2%	1.8%	2.8%[2.33 µM]	-12.1%
Cc1c(CC(=O)N2CCCCC2)c(=O)oc2cc(O)ccc12	7.1%	/	/	2.5%	7.8%[59 µM]	-10.1%
O=C1c2ccccc2C(=O)C2OC12 (configuration not stated)	/	/	/	-14.4%	8.91µM*	/
Cc1ccc(OCC(O)CN2CCN(Cc3ccc4c(c3)OCO4)CC2)cc1C (configuration not stated)	8.6%	-4.2	-12.5%	?	-15.2%[59 µM]	-20.7%
Cc1ccc(NC(=O)Nc2nnc(SCC(=O)N3CCC(C)CC3)s2)cc1	39.7%	/	/	-20.8%	2.5%[59 µM]	-10.1%
O=C(NC(=S)NCCN1CCOCC1)c1ccc(F)cc1	40.3%	4.5	0.4%	-4.2%	3.1%	1.4%
CN(C)CCCNC(=O)C[C@H]1C[C@H](C(=O)N2CCCCC2)[C@@]2(CCc3ccccc3)c3[nH]c4cc(-c5ccco5)ccc4c3CCN2C1=O	?	-1.1	?	/	/	50.1µM*
COc1ccc(S(=O)(=O)N2CCC(Oc3ccc(-n4cnnn4)cc3)CC2)cc1OC	1.4%	/	/	-1.3%	-4.1%[59 µM]	-20.1%
COc1cc(CNCc2cc(OC)ccc2OC)cc(OC)c1	?	0.8	-9.1%	?	25.1µM*	28.2µM*
